Pf growth 96h: P. falciparum growth inhibition at 96 hour, primary screen for plastid delayed-death inhibitors. P. falciparum luciferase reporter growth, 96 h. Potency, µM (highest dose often 28.7 µM), inactives show at the highest dose activity change, negative = inhibition, actives largely listed as inhibitors. 320,000 tested, 6.9% active; note: % is set by controls: 0 for no effect and ±100 for the full control effect
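Infected RBCs, 2% Hct / 0.05% parasitemia final; luciferase-reporter P. falciparum; cpd 96 h, 37 C, 5% CO2; luciferase detection reagent; luminescence.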
Sm TGR block: S. mansoni TGR enzyme inhibition | Q962Y6 | purified TGR, DTNB reduction, TNB absorbance 405 nm | Potency, µM (doses to about 114 µM), for inactives: at the top dose activity change, negative = inhibition, most hits filed as inhibitors | 360,000 tested, 3% active; note: % is set by controls: 0 for no effect and ±100 for the full control effect; nearly all actives have a fitted effect of over 60% in size
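Kinetic colorimetric format: TGR-catalysed, NADPH-driven DTNB reduction monitored via TNB absorbance. Enzyme dispensed at 20 nM; compound exposure 15 min at room temperature before reaction start.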
SARS PLP yeast: inhibitors of SARS-CoV papain-like protease in yeast; S. cerevisiae expressing SARS-CoV PLpro, growth rescue; Potency, µM (top dose mostly 32.9 µM), inactives show at the top dose activity, positive = growth rescue, most hits filed as activators; 330,000 tested, 0.19% active; AID 485353; calls by dose curve; note: 0% is about no effect; nearly all actives have a fitted effect of over 55% in size
Pf growth 48h: P. falciparum growth inhibition at 48 hours (one generation); Potency, µM (titrated, usually from 28.7 µM), without a hit: at the top dose activity change, negative = inhibition, most hits filed as inhibitors; 310,000 tested, 5.9% active; P. falciparum luciferase growth in erythrocytes, 48 h; AID 504832; note: % is set by controls: 0 for no effect and ±100 for the full control effect
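Here the parasites carry a stable luciferase gene and grow inside erythrocytes in Albumax-based RPMI medium with compound for one erythrocytic cycle. Activity is scored as loss of luminescent signal.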
Active calls of the source: *. This is a sample that favours compounds with a hit; in the whole collection about 12% have one here. Unless noted, calls come from the whole dose curve; as a rule, active = well fitted curve in the direction sought with a large enough effect; inconclusive = small, poorly fitted or top-dose-only effect, or another doubt; inactive = no such curve, though single readings can be large; an effect the other way counts as inactive or inconclusive. Potency is the fitted concentration of half-maximal effect.

Results for Cc1cc2cc(C(=O)N3CCc4c([nH]c5ccccc45)C3c3ccccn3)ccc2o1 (stereo unspecified) ?
Pf growth 96h: 9.3µM*; Sm TGR block: 12%; SARS PLP yeast: -3%; Pf growth 48h: 10µM*

Results for CC1CCCN(S(=O)(=O)c2ccc(C(=O)Nc3ccccc3-c3nc4ccccc4[nH]3)cc2)C1 (stereo unspecified) ?
Pf growth 96h: inconclusive; Sm TGR block: -4%; SARS PLP yeast: -14%; Pf growth 48h: 1.5µM*

Results for CC(C)c1onc(C(=O)N2CCCCC2)c1[N+](=O)[O-] ?
Pf growth 96h: 2%; Sm TGR block: -4%; SARS PLP yeast: -1%; Pf growth 48h: -14%

Results for CN(C(=O)CSc1nnc(C2CC2)n1-c1ccccc1)C1CCS(=O)(=O)C1 (stereo unspecified) ?
Pf growth 96h: inconclusive; Sm TGR block: 6%; SARS PLP yeast: 7%; Pf growth 48h: 17%

Results for CC1CCN(C(=O)c2ccc3c(c2)N(Cc2ccccc2)C(=O)c2ccccc2S3(=O)=O)CC1 ?
Sm TGR block: 2%

Results for COc1cc(-c2noc(C)c2-c2ccc3[nH]ccc3c2)cc(OC)c1OC ?
Pf growth 96h: 10µM*; Sm TGR block: -7%; SARS PLP yeast: -20%; Pf growth 48h: inconclusive

Results for Cc1cccc(N2CC(C(=O)Nc3cccc(S(=O)(=O)N4CCCCC4)c3)CC2=O)c1C (stereo unspecified) ?
Pf growth 96h: inconclusive; Sm TGR block: 2%; SARS PLP yeast: 1%; Pf growth 48h: inconclusive

What do the screens show for `NCCCNc1nc(N)c([N+](=O)[O-])c(NC2CCCCC2)n1`?
Pf growth 96h: inconclusive; Sm TGR block: -14%; SARS PLP yeast: -1%; Pf growth 48h: 2.3µM*

Results for O=C(NCc1cccc(F)c1)C1CCC(=O)N(C2CC2)C1 (stereo unspecified) ?
Pf growth 96h: -3%; Sm TGR block: -20%; SARS PLP yeast: -5%; Pf growth 48h: 17%

What do the screens show for `O=C(NCCSc1c(-c2ccc(Br)cc2)[nH]c2ccccc12)c1ccc(S(=O)(=O)N2CCOCC2)cc1`?
Sm TGR block: 4%

What do the screens show for `O=Cc1ccc(Sc2nnc(-c3ccccc3)o2)c([N+](=O)[O-])c1`?
Pf growth 96h: inconclusive; Sm TGR block: 11µM*; SARS PLP yeast: -12%

How did C=CCn1c(SCC(=O)Nc2ccc(NC(=O)c3ccco3)c(OC)c2)nnc1-c1ccncc1 do in these assays?
Pf growth 96h: inconclusive; Sm TGR block: 0%; SARS PLP yeast: -3%; Pf growth 48h: 13µM*

Results for COc1ccc(Cl)cc1NC(=O)Cn1c(=O)n(Cc2ccc(F)cc2)c(=O)c2cccnc21 ?
Sm TGR block: 1%

What do the screens show for `COc1ccc(CCNC(=O)C(=O)NCC2OCCCN2S(=O)(=O)c2cc(C)ccc2C)cc1` (stereo unspecified)?
Pf growth 96h: 13µM*; Sm TGR block: -20%; SARS PLP yeast: -3%; Pf growth 48h: inconclusive

What do the screens show for `C=CCn1c(-c2cc3cccc(OC)c3o2)n[nH]c1=S`?
Pf growth 96h: inconclusive; Sm TGR block: -19%; SARS PLP yeast: -14%; Pf growth 48h: 15%

Results for O=C(NCc1cccnc1)/C(=C/c1ccccc1)NC(=O)c1ccccc1 ?
Pf growth 96h: -3%; SARS PLP yeast: 0%; Pf growth 48h: 3%

Results for CCOc1ccccc1CNC(=O)c1ccc(NC(=O)N2CC(C)Sc3ccccc32)cc1 (stereo unspecified) ?
Sm TGR block: -1%

How did Cc1ccc(N(CC(=O)NCCSc2ccccc2)S(=O)(=O)c2ccc(F)cc2)cc1 do in these assays?
Sm TGR block: 2%

How did CC1CCCN(C(=O)C2CCN(S(=O)(=O)c3ccc4c(c3)CC(C)N4C(=O)C3CC3)CC2)C1 (stereo unspecified) do in these assays?
Pf growth 96h: 23%; Sm TGR block: 3%; SARS PLP yeast: 1%; Pf growth 48h: inconclusive

What do the screens show for `C(=N\Nc1nc(-c2ccccc2)cs1)/c1cccnc1`?
Pf growth 96h: inconclusive; Sm TGR block: -1%; SARS PLP yeast: -31%; Pf growth 48h: inconclusive

Results for O=C(CN1C(=O)/C(=C\c2cccc(Cl)c2)Oc2ccccc21)N1CCN(c2ccccn2)CC1 ?
Pf growth 96h: 9.3µM*; Sm TGR block: 3%; SARS PLP yeast: 1%; Pf growth 48h: 23%

How did CCNC(=O)Cc1ccc(S(=O)(=O)N2CCOCC2)s1 do in these assays?
Pf growth 96h: -61%; Sm TGR block: -21%; SARS PLP yeast: 0%; Pf growth 48h: inconclusive

Results for c1ccc(-c2nnc(C(c3ccccc3)c3ccccc3)o2)cc1 ?
Pf growth 96h: 7.4µM*; Sm TGR block: -1%; SARS PLP yeast: 9%; Pf growth 48h: inconclusive

How did Cc1cccc(Cn2cc(S(=O)(=O)c3ccccc3)c(=O)c3cc(F)c(N4CCOCC4)cc32)c1 do in these assays?
Sm TGR block: -1%

What do the screens show for `O=C(NCc1ccccc1)C1CCN(S(=O)(=O)Cc2ccccc2)CC1`?
Sm TGR block: -13%

What do the screens show for `CC[C@H](C)C(C(=O)N1CCN(C(=O)OC(C)(C)C)CC1)n1cc(C(Cc2ccc(O)cc2)NC(=O)OC(C)(C)C)nn1` (stereo partly specified)?
Pf growth 96h: 1.7µM*; Sm TGR block: -12%; SARS PLP yeast: 1%; Pf growth 48h: inconclusive

How did Cc1ccc(S(=O)(=O)N2CCN(C(=O)/C=C/c3ccco3)CC2)cc1 do in these assays?
Pf growth 96h: 1.9µM*; Sm TGR block: 50µM*; SARS PLP yeast: 2%; Pf growth 48h: 6.6µM*

Results for COc1ccccc1-c1cc(C(F)(F)F)nc(NCc2cccs2)n1 ?
Pf growth 96h: 5.9µM*; Sm TGR block: 0%; SARS PLP yeast: -50%; Pf growth 48h: inconclusive

How did COc1ccccc1-n1c(SCC(=O)NC2CC2)nc2ccccc2c1=O do in these assays?
Pf growth 96h: inconclusive; Sm TGR block: -16%; SARS PLP yeast: -4%; Pf growth 48h: inconclusive

Results for COC(=O)c1ccc(NC(=O)C2CCN(C(=O)Nc3ccccc3)CC2)cc1 ?
Pf growth 96h: 4.7µM*; Sm TGR block: -1%; SARS PLP yeast: 10%; Pf growth 48h: inconclusive

What do the screens show for `CC(C)c1onc(C(=O)Nc2cccnc2Cl)c1[N+](=O)[O-]`?
Pf growth 96h: -2%; Sm TGR block: 45µM*; SARS PLP yeast: 1%; Pf growth 48h: 7%

How did CCc1cccc2c(C#N)cn(CC(=O)NCc3ccco3)c12 do in these assays?
Sm TGR block: -28%; SARS PLP yeast: 1%; Pf growth 48h: 10µM*

What do the screens show for `Cc1ccc(OCC(=O)NNC(=O)C2CSC3(C)CCC(=O)N23)cc1C` (stereo unspecified)?
Pf growth 96h: 47%; Sm TGR block: 5%; SARS PLP yeast: -2%; Pf growth 48h: 0%

Screening data deposited in PubChem by National Center for Advancing Translational Sciences (NCATS).
